Results from PubChem BioAssay AID540256 (National Center for Advancing Translational Sciences (NCATS), 2011).
Among all 300,000 compounds or so, about 3,700 (1.2%) were called active. Not shown: some 20% with an inconclusive outcome. Calls follow the shape of the full dose curve; tested in HEK293 cells. The list comes from a sample in which actives are over-represented; it also holds similar structures and randomly drawn compounds.

test: qHTS for Inhibitors of binding or entry into cells for Lassa Virus; conditions: Lassa virus pseudotype entry inhibition, cell reporter; series mostly up to 37.9 µM; activity change, negative = inhibition: at the top concentration; also: nearly all actives have a fitted effect of over 50% in size
% is scaled to controls: 0 for no effect and ±100 for the full control effect; potency is read from the fitted curve at half-maximal effect.

| Structure (SMILES) | activity change, negative = inhibition | Potency |
| --- | --- | --- |
| NC(CSC1(c2ccccc2)c2ccccc2-c2ccccc21)C(=O)O (stereo unspecified) | 27.2% (inactive) |  |
| Cn1cc([N+](=O)[O-])c(C(=O)Nc2cnn(Cc3ccc(F)cc3)c2)n1 | -15% (inactive) |  |
| Cc1noc(C)c1/C=N/Nc1ccc2ccccc2n1 | -25.4% (inactive) |  |
| COc1ccc(C(CCN(Cc2ccc(OC)c(OC)c2)C(=O)CCl)c2ccccc2)cc1 (stereo unspecified) |  | 10 µM (active) |
| CC1=CC(C)(C)Nc2ccc(OC(=O)CN3C(=O)C4CCCCC4C3=O)cc21 (stereo unspecified) | -6.89% (inactive) |  |
| CCc1cccc(NC(=O)CN(C)S(=O)(=O)c2ccc3[nH]c4c(c3c2)CCCC4)c1 | -0.536% [at 46.1 µM] (inactive) |  |
| CC/C(=C(/c1ccccc1)c1ccc(OCC[N+](C)(C)C)cc1)c1ccccc1 | -15.8% (inactive) |  |
| COCCn1cnnc1SCC(=O)Nc1cccc(S(=O)(=O)N2CCCCC2)c1 | -1.46% (inactive) |  |
| CCn1nnc2cc(C(=O)Nc3ccc(C(=O)OC(C)C)cc3)ccc21 | 2.93% (inactive) |  |
| CC(C)(C)c1ccc(C(=O)NCC(c2ccco2)S(=O)(=O)c2ccc(F)cc2)cc1 (stereo unspecified) |  | 12.6 µM (active) |
| Cc1cccn2c(=O)c(/C=C3\SC(=S)N(CC(C)C)C3=O)c(NCCCOC(C)C)nc12 | 3.06% (inactive) |  |
| Cc1cccc(Cn2c(N3CCN(c4ccccc4)CC3)nc3c2c(=O)n(C)c(=O)n3C)c1 |  | 5.8 µM (active) |
| CSCCC(NS(=O)(=O)c1ccc(C)cc1)C(=O)N(C)CC(=O)Nc1ccccc1Br (stereo unspecified) | -7.64% (inactive) |  |
| C/C(CC(=O)Nc1ccc(Cl)cc1)=N\NC(=O)C(=O)NCCO | 7.56% (inactive) |  |
| CN(c1ccccc1)S(=O)(=O)c1cccc(NC(=O)Cc2c(F)cccc2Cl)c1 |  | 11.2 µM (active) |
| CCOc1ccc(C(=O)NCC(=O)N2CCCCCCC2)cc1OCC | -15.1% (inactive) |  |
| Cc1cc(C(=O)Cn2cnc3cc([N+](=O)[O-])ccc3c2=O)c(C)n1CC1CCCO1 (stereo unspecified) | 2.49% (inactive) |  |
| Cc1c(CCO)c(=O)n(-c2ccccc2)n1S(=O)(=O)c1ccc(F)cc1 | 0% (inactive) |  |
| CC(=O)Nc1cccc(NC(=O)c2c(-c3ccccc3)noc2C)c1 | -0.808% (inactive) |  |
| C/C(=N\NC(=O)Cc1ccc(Cl)cc1)c1ccccn1 |  | 8.2 µM (active) |
| Cc1ccc(NC(=O)c2ccc3[nH]c(C)cc(=O)c3c2)c(C)c1 | 11.7% [at 46.1 µM] (inactive) |  |
| Cc1ccc(N(C(=O)c2sc(C)nc2C)C(C(=O)NC(C)(C)C)c2ccncc2)cc1 (stereo unspecified) | -13.5% (inactive) |  |
| CCOc1ccccc1-c1nc(CN2CCC(C(=O)N3CCOCC3)CC2)c(C)o1 | 1.92% (inactive) |  |
| COc1ccc(NC(=O)/C(C#N)=C\c2cc(OC)c(OCc3ccc(C(=O)O)cc3)cc2Br)cc1 | 12.9% (inactive) |  |

| Structure (SMILES) | activity change, negative = inhibition | Potency |
| --- | --- | --- |
| Cc1ccc(CNC(=O)c2c(-c3ccccc3)noc2C)cc1 | 16.7% [at 46.1 µM] (inactive) |  |
| Cc1ccc(/C=N/NC(=O)COc2ccccc2-c2ccccc2)cc1 |  | 1.64 µM (active) |
| Cn1cc(/C=C/c2nc3ccccc3c(=O)n2-c2cccc([N+](=O)[O-])c2)c2ccccc21 | 4.13% (inactive) |  |
| Cc1csc(=O)n1CC(=O)Nc1ccc(S(C)(=O)=O)cc1 | -0.731% [at 46.1 µM] (inactive) |  |
| O=C(CC(O)(C(F)(F)F)C(F)(F)F)Nc1ccc(Cl)c(Cl)c1 |  | 4.61 µM (active) |
| CC(CC(=O)N1CCN(c2ccccc2)CC1)S(=O)(=O)c1ccc2c(c1)NC(=O)CS2 (stereo unspecified) | -3.54% [at 46.1 µM] (inactive) |  |
| CCN(CC)c1ccc(S(=O)(=O)N2CCCCC2)cc1NC(=O)C1=COCCO1 | -10.3% (inactive) |  |
| CS(=O)(=O)c1ccc(-c2nnc(NC(=O)c3ccc4c(c3)OCCO4)o2)cc1 | -1.29% [at 46.1 µM] (inactive) |  |
| O=c1[nH]c(N2CCN(Cc3ccc4c(c3)OCO4)CC2)nc2c1CCCC2 | -1.39% [at 46.1 µM] (inactive) |  |
| O=C(COC(=O)C1CCCO1)Nc1nc(-c2ccc(F)cc2)cs1 (stereo unspecified) | -0.186% [at 46.1 µM] (inactive) |  |
| CCOC(=O)N1CCN(C(=O)C(=O)Nc2sc3c(c2C#N)CC(C)(C)OC3)CC1 | 28.3% [at 46.1 µM] (inactive) |  |
| Cc1cc(C)c2nc(N3CCCC3)c(C#N)cc2c1 | 11.1% (inactive) |  |
| O=C(Nc1ccccc1Cl)/C(Cl)=C(\Cl)S(=O)c1ccccc1 (stereo unspecified) |  | 8.91 µM (active) |
| O=C(NC1CC1)c1ccc(-c2ccccc2)cc1 | 17.2% (inactive) |  |
| CC(=O)OC1CCC2(C)C(=CCC3C4CC(=O)N(O)C(=O)C4(C)CCC32)C1 (stereo unspecified) | 0% [at 46.1 µM] (inactive) |  |
| COC(=O)c1ccc(C(=O)OC)c(NC(=S)N2CCCCC2)c1 | 3.3% (inactive) |  |
| COc1ccc(C(CNC(=O)c2cc3c(s2)CCCC3)N2CCOCC2)cc1 (stereo unspecified) | -8.98% [at 46.1 µM] (inactive) |  |
| CN(C)CCCN(C(=O)c1ccc(S(=O)(=O)N2CCCCCC2)cc1)c1nc2cc3c(cc2s1)OCCO3 |  | 14.1 µM (active) |
| O=C(Nc1ccc(N2CCOCC2)cc1)c1ccc2c(c1)OCO2 | -22.7% (inactive) |  |
| Cn1c(=O)[nH]c2c(c(C(=O)O)nn2C)c1=O | 20.9% [at 46.1 µM] (inactive) |  |
| Cc1ccccc1CCNC(=O)C1CCC(=O)N(Cc2ccc(Cl)cc2)C1 (stereo unspecified) | -1.95% (inactive) |  |
| CCOc1ccc(N/C=C/C(=O)c2ccccc2)cc1 |  | 7.08 µM (active) |
| CC(C)(CNC(=O)Cc1ccc(Cl)cc1Cl)N1CCOCC1 | 12.5% [at 46.1 µM] (inactive) |  |
| COc1cccc(CC(=NO)c2cccc(OC)c2)c1 | -0.0231% [at 46.1 µM] (inactive) |  |

| Structure (SMILES) | activity change, negative = inhibition | Potency |
| --- | --- | --- |
| CCc1cccc(NC(=O)CCC(=O)O)c1 | 7.85% (inactive) |  |
| COc1ccc(N(CC(=O)Nc2cc(OC)cc(OC)c2)S(=O)(=O)c2c(C)n[nH]c2C)cc1 | -22.8% [at 46.1 µM] (inactive) |  |
| COc1ccc(-c2cn3nc(N4CCC(C(=O)Nc5cccc(C)c5C)CC4)sc3n2)cc1 | 18.7% [at 46.1 µM] (inactive) |  |
| CCCn1c(C)cc(-c2csc(NC(=O)CCc3nc4ccccc4c(=O)[nH]3)n2)c1C | 13.6% (inactive) |  |
| CSCCC1NC(=O)N(CC(=O)Nc2cccc(S(=O)(=O)N3CCCCCC3)c2)C1=O (stereo unspecified) | -11.3% [at 46.1 µM] (inactive) |  |
| CCC[C@@H]1C[C@@]1(CCC)[C@@H](NC(=O)c1ccccc1)c1ccc(C(=O)OC)cc1 | 0.512% (inactive) |  |
| COCCN(C(=O)C(C)N1C(=O)c2ccccc2C1=O)c1c(N)n(CC(C)C)c(=O)[nH]c1=O (stereo unspecified) | 10.8% (inactive) |  |
| COc1cc(N)c(Cl)cc1C(=O)OCC(=O)c1ccc2c(c1)NC(=O)CO2 | 18.6% (inactive) |  |
| Oc1ccc(Cl)cc1/C=N/c1nc2ccccc2[nH]1 | -23.6% [at 14.3 µM] (inactive) |  |
| COc1ccc(CCN2C(=O)c3[nH]nc(-c4ccccc4O)c3C2c2ccc(C)cc2)cc1OC (stereo unspecified) |  | 10 µM (active) |
| C=CCN1C(=O)N(Cc2ccccc2)c2ccccc2S1(=O)=O | 3.36% [at 46.1 µM] (inactive) |  |
| COc1ccccc1-c1n[nH]c2c1[C@H](C)CC[C@H]2C(C)C | -1.72% (inactive) |  |
| COc1ccc2oc(C(=O)N(CC(C)C)C3CCS(=O)(=O)C3)c(C)c2c1 (stereo unspecified) | -9.26% (inactive) |  |
| COc1ccc(Cn2c(C(=O)O)c(CNCCc3cccs3)c3ccc(OC)cc32)cc1 | -13.2% [at 46.1 µM] (inactive) |  |
| Cc1ccc(-n2c(/C=C/c3cccc(C(F)(F)F)c3)nc3ccccc3c2=O)cc1 | 22.9% [at 46.1 µM] (inactive) |  |
| COc1ccccc1N1CC(C(=O)Nc2nnc(SCC(=O)NCC3CCCO3)s2)CC1=O (stereo unspecified) | 3.5% (inactive) |  |
| CC(C)OCCCNC(=O)CN1C(=O)/C(=C/c2ccccc2F)Oc2ccccc21 | 1.39% [at 46.1 µM] (inactive) |  |
| CCN(c1ccccc1)S(=O)(=O)c1ccc(NC(=O)C(C)(C)C)cc1 |  | 14.6 µM (active) |
| O=C(CCNC(=O)c1ccccc1Cl)NN=Cc1ccco1 | 8.83% (inactive) |  |
| COC(=O)c1ccc(NS(=O)(=O)c2cc3c4c(c2)C(C)C(=O)N4CCC3)cc1 (stereo unspecified) | -10.9% (inactive) |  |
| COc1ccc(-c2cc(C(=O)n3cnc4ccccc43)c3ccccc3n2)cc1 | -15.2% (inactive) |  |
| COc1cccc(/C=N/Nc2ncc(C(F)(F)F)cc2Cl)c1O |  | 7.94 µM (active) |
| Fc1ccc(N2CCN(Cc3ccc4c(c3)OCO4)CC2)cc1 | -16.6% [at 14.3 µM] (inactive) |  |
| NC(=S)N/N=C/c1ccc([N+](=O)[O-])cc1 | 2.75% [at 46.1 µM] (inactive) |  |

| Structure (SMILES) | activity change, negative = inhibition | Potency |
| --- | --- | --- |
| O=C(COC(=O)c1ccc(F)cc1)Nc1nc2ccc([N+](=O)[O-])cc2s1 | 7.09% (inactive) |  |
| Cc1cc(C)c(NC(=O)CN2C(=O)c3cccnc3Oc3ccc(Cl)cc32)c(C)c1 | 20.7% [at 46.1 µM] (inactive) |  |
| Cc1[nH]nc(-c2ccc(OCc3cnn(-c4ccccc4)c3)cc2O)c1Oc1ccc(Cl)cc1 | -26.1% (inactive) |  |
| O=C1c2ccccc2C(=O)C1c1ccccc1F | 18% (inactive) |  |
| CN(C)CCCNC(=S)NCc1ccc(Cl)cc1 | 4.48% (inactive) |  |
| CCN1CCC(N(Cc2ccc(F)cc2)C(=O)Nc2cc(C)ccc2C)CC1 | -4.1% [at 46.1 µM] (inactive) |  |
| Cc1nnc(SCC(=O)N2c3ccccc3C(C)(c3ccc(Cl)cc3)CC2(C)C)s1 (stereo unspecified) |  | 10 µM (active) |
| CC(=O)CSc1nc(CCc2ccccc2)c(C#N)c(=O)[nH]1 | -8.72% [at 46.1 µM] (inactive) |  |
| Cc1ccc(NC2CCCN(C(=O)CCc3cn[nH]c3)C2)cc1C (stereo unspecified) | -7.91% (inactive) |  |
| Brc1ccc(-c2csc(N/N=C/c3ccc4c(c3)OCO4)n2)cc1 | 7.35% (inactive) |  |
| O=C(O)c1ccc(N/N=C/c2cn(-c3ccccc3)nc2-c2cccs2)cc1 |  | 5.01 µM (active) |
| Cc1cc(NC(=O)CCC(=O)N(CC(=O)NCC2CCCO2)c2ccccc2C)no1 (stereo unspecified) | -4.64% (inactive) |  |
| COc1ccc(CC(=O)Nc2nc(-c3ccc(F)c(F)c3)cs2)cc1OC |  | 11.2 µM (active) |
| O=C(Nc1ccc2c(c1)OCCO2)c1ccc(Cl)c(S(=O)(=O)N2CCCCC2)c1 |  | 20.6 µM (active) |
| Cc1c(C)n(Cc2ccc(Cl)cc2)c2ccc(C(=O)NCCc3ccc(S(N)(=O)=O)cc3)cc12 | -15% [at 46.1 µM] (inactive) |  |
| CCn1cc(C(=O)NCc2ccccc2)c(=O)c2cc(S(=O)(=O)N3CCCCC3)ccc21 | -3.22% [at 46.1 µM] (inactive) |  |
| CN(c1ccccc1)S(=O)(=O)c1ccc(Cl)c(C(=O)OCC(N)=O)c1 | 0.528% (inactive) |  |
| c1ccc(C(=NNc2nc3ccccc3s2)c2ccccn2)cc1 |  | 12.6 µM (active) |
| Cc1cccc(N2CCN(c3ccc(C(=O)O)cc3NC(=O)c3ccccc3F)CC2C)c1 (stereo unspecified) | 13.8% [at 46.1 µM] (inactive) |  |
| COc1ccc(-c2nc3sc(CCNC(=O)C(C)(C)C)c(C)n3n2)cc1 | 1.48% [at 46.1 µM] (inactive) |  |
| CN(CC(=O)Nc1cccc(F)c1)C(=O)C1CC(=O)N(CCc2ccccc2)C1 (stereo unspecified) | 13.9% (inactive) |  |
| Cc1cccc(C(=O)NNC(=O)CSc2nnc(C(C)C)n2C)c1 | 8.98% (inactive) |  |
| COC(=O)c1cc(C(=O)OC)n2ccc3cc(OC)c(OC)cc3c12 | 21.2% [at 14.3 µM] (inactive) |  |
| Cc1noc(COc2ccccc2OCC(O)CNC(C)(C)C)n1 (stereo unspecified) | -8.37% (inactive) |  |
